Assay outcomes: PubChem BioAssay, National Center for Advancing Translational Sciences (NCATS)
DT40 TDP1 no CPT = qHTS for Inhibitors of human tyrosyl-DNA phosphodiesterase 1 (TDP1): qHTS in cells in absence of CPT | actives 15% (n = 420,000) | DT40 Tdp1-/- hTDP1 cells, no CPT, ATP luminescence, 48 h | AID 686978, 2013 | Potency, µM (titrated, usually from 46.2 µM), for the others: top-dose activity change, negative = growth inhibition, usual class: inhibitors; also: potency is read from the fitted curve at half-maximal effect; % is scaled to controls: 0 for no effect and ±100 for the full control effect; nearly all actives have a fitted effect of over 55% in size
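DT40 Tdp1-/-;hTDP1 cells, no CPT (DMSO vehicle only), 400 cells/well; compounds pin-transferred; ≥48 hr, 37 °C; CellTiter-Glo 30 min RT dark, luminescence read.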
IL-1B inflam inh = inflammasome signaling inhibition, IL-1 beta readout; activity change, % at 57.5 µM; AID 743279; THP-1 LPS/ATP IL-1B secretion, AlphaLISA, 16 h; active compounds read low; actives 4.7% (n = 360,000); in the data active = activity change below about -50%; inconclusive = mostly about -30% to -49%; also: % is scaled to controls: 0 for no effect and ±100 for the full control effect
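Secreted IL-1B measured by AlphaLISA bead assay after 16 h compound exposure of THP-1 cells; compounds (final up to 57.5 uM) added 1 h before LPS (250 ng/mL) and ATP (1.25 mM) stimulation; lower signal means less secretion.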
DRD3 antagonist = antagonists of human D3 dopamine receptor | P35462 | D3R cells, DiscoveRx beta-arrestin luminescence, antagonist mode; active compounds read low | AID 652054 | actives 2.5% (n = 360,000) | max response, negative = inhibition, %; in the data active = max response below about -50%; inconclusive = no clear call, values can overlap the other calls; also: % is scaled to controls: 0 for no effect and ±100 for the full control effect
Target sequence (P35462 whole entry, looked up): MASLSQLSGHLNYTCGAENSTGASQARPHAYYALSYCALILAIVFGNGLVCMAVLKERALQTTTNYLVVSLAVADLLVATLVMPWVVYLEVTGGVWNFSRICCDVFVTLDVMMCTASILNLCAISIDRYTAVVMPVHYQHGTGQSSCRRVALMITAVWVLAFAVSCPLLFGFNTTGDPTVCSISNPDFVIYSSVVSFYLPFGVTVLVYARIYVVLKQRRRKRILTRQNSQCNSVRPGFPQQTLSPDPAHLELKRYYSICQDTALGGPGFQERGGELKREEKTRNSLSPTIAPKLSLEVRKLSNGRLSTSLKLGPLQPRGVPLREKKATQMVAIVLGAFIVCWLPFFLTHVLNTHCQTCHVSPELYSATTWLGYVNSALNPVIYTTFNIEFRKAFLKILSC
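Cells plated overnight at 1500 cells/well, then exposed to library compounds with dopamine controls for 90 minutes at 37 degrees C. DiscoveRx reagent added for 30–60 minutes at room temperature; luminescence read, quantitative HTS format.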
TDP1 cell CPT = growth inhibition of DT40 Tdp1-/-;hTDP1 cells with camptothecin (screen for TDP1 inhibitors); chicken DT40 Tdp1-/-;hTDP1 cells + 20 nM CPT, ATP luminescence, 48 h; Potency, µM (highest dose often 46.2 µM), for the others: at the top dose activity change, negative = growth inhibition, most hits filed as inhibitors; actives 12% (n = 420,000); also: potency is read from the fitted curve at half-maximal effect; % is scaled to controls: 0 for no effect and ±100 for the full control effect; nearly all actives have a fitted effect of over 55% in size
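Chicken DT40 Tdp1-/- cells complemented with human TDP1, 400 cells/well, exposed to compounds plus 20 nM camptothecin for at least 48 h at 37 C; viability read as ATP content by CellTiter-Glo luminescence.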
D3 ag = agonists of human D3 dopamine receptor; P35462; D3R DiscoveRx beta-arrestin cells, luminescence, 90 min; max activation, %; actives 0.58% (n = 410,000); AID 652048; in the data active = max activation above about 30%; also: 0% is about no effect
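Cells at 1500/well, incubated overnight, then treated with pinned compounds (dopamine as control) for 90 min at 37 degrees C. DiscoveRx reagent added for 30 - 60 minutes at room temperature; luminescence read.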
ClpP mod = qHTS Assay for Activators of ClpP. ATP-dependent Clp protease proteolytic subunit (Bacillus subtilis (strain 168)), P80244. Potency, µM (highest dose often 57.5 µM), for the others: at the top dose activity change, negative = active. actives 1.9% (n = 340,000). purified B. subtilis ClpP, FRET peptide cleavage, 20 min; active = well fitted falling curve with a large enough effect; inconclusive = small, poorly fitted or top-dose-only effect; inactive = no such curve, though single readings can be large or run the other way; also: potency is read from the fitted curve at half-maximal effect; the source files actives as falling curves though it sought activators and does not explain the sign; nearly all actives have a fitted effect of over 65% in size
Target sequence (P80244 whole entry, looked up): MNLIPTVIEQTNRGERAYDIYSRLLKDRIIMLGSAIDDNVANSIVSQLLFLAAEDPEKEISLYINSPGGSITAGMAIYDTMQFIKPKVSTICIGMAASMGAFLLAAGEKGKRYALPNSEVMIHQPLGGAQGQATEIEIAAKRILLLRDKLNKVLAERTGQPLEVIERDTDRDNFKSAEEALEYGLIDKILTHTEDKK
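FRET quenching reversal measured ClpP activation: 10 microg/mL B. subtilis ClpP at pH 8 with the FRET-FV decapeptide, read at 430 nm after 320 nm excitation. The 20-min minus 0-min signal was scaled between DMSO/no-enzyme wells and ADEP (5.8 microM final).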
* hit, by the source's call; i = inactive; ? = inconclusive; · = not tested or not shown; [ ] = dose if it differs, or a comment. Rows were chosen to be rich in hits. Some 21% of all compounds tested hit in one or more screens of this group. Unless noted, calls follow the shape of the dose curve; as a rule, active = well fitted inhibition curve with a large enough effect; inconclusive = small, poorly fitted or top-dose-only effect; inactive = flat fitted curve, though single readings scatter.

SMILES	DT40 TDP1 no CPT	IL-1B inflam inh	DRD3 antagonist	TDP1 cell CPT	D3 ag	ClpP mod
COc1ccc(CCNC(=O)CSc2cn(CCNC(=O)c3ccccc3F)c3ccccc23)cc1OC	?	·	·	?	2	-2%
COc1ccc(-c2cc3nc(-c4ccccc4)cc(N4CCCC(O)C4)n3n2)cc1 (stereo unspecified)	12µM*	?	-1	16µM*	2	4%
CCOc1ccccc1N1C(=O)CC(Sc2n[nH]c(-c3ccccc3)n2)C1=O (stereo unspecified)	0.65µM*	0	-24	0.65µM*	-1	·
S=C1SCN(Cc2cccnc2)CN1Cc1ccccc1	4.6µM*	-107*	4	2.9µM*	4	·
O=C(Nc1ccc(CN2CCOCC2)cc1)c1cc(Br)ccc1Cl	?	-51*	-17	-28%	-14	2%
Cn1c(=O)c2c(nc(NCc3ccco3)n2Cc2ccc(Cl)cc2Cl)n(C)c1=O	10µM*	34	10	12µM*	3	0%
Cc1cccc2c(=O)cc(C(F)(F)F)[nH]c12	?	21	-10	?	-7	·
CC(=NC1CC1)c1c(-c2ccccc2)[nH]n(-c2nc3ccccc3s2)c1=O	22µM*	·	8	?	12	1%
O=C(NCCCN1CCN(c2cccc(Cl)c2)CC1)c1ccc2nc(Cc3ccccc3)oc2c1	15µM*	·	·	23µM*	-7	-5%
CCCN1CCN(S(=O)(=O)c2ccc(-n3cnnn3)cc2)CC1	8%	-2	-6	6%	1	-1%
CC(C)c1nc(N2CCOCC2)c(C#N)c2c1CCCC2	-15%	25	-4	-13%	5	32µM*
CCOC(=O)C1(C(=O)OCC)COC(=O)C1CN1Cc2cc3ccccc3nc2C1 (stereo unspecified)	9.2µM*	0	?	10µM*	-14	-8%
Cc1ccc(C(c2nnnn2Cc2ccccc2)N2CCN(Cc3ccncc3)CC2)cc1 (stereo unspecified)	?	·	·	?	·	2%
Cn1cc(CN2CCC[C@H]2CO)c(-c2cccc(Cl)c2)n1	-3%	5	4	-11%	3	0%
Cc1nc(SCC(=O)Nc2sccc2C(N)=O)c2c(C)c(C)sc2n1	?	19	8	21µM*	1	-3%
O=C(NCCC1CCCCN1S(=O)(=O)c1ccccc1)C(=O)Nc1ccc(F)cc1F (stereo unspecified)	18µM*	?	1	18µM*	-2	-1%
COc1ccc([C@@H](OC)[C@@]2(Cc3ccc(O)cc3)N=C(N)N(C)C2=O)cc1	?	-11	0	?	-5	2%
COc1ccc2cnn(-c3ccccc3C)c(=O)c2c1OC	7.3µM*	20	1	10µM*	-4	?
O=C(Nc1ccc(-c2nc3cc(NC(=O)c4ccccc4F)ccc3o2)cc1)c1ccccc1F	13µM*	·	·	15µM*	4	-26%
Cc1ccc2nc(CSc3nc(C)ccc3C#N)[nH]c2c1	32µM*	?	6	18µM*	-22	75%
C=CCN(c1ccccc1)S(=O)(=O)c1cccc(C(=O)NCC(c2cccs2)N2CCOCC2)c1 (stereo unspecified)	7.3µM*	0	14	13µM*	-4	-2%
c1csc(Cn2c(-c3cccs3)nc3ccccc32)c1	-17%	-19	13	?	-1	32µM*
O=C(NCCCCc1ccccc1)c1cccc(NC(=O)C2CCCCC2)c1	26µM*	0	?	?	-21	-1%
COc1cc(C(=O)OC(C)C(=O)NC(=O)NC2CCCCC2)ccc1OC(F)F (stereo unspecified)	-27%	17	5	0%	7	-2%
COC(c1ccc2c(c1)CN(C(=O)Cn1nc(C)c3ccccc3c1=O)CCO2)C1CCCCC1 (stereo unspecified)	-17%	·	·	-2%[9.04 µM]	·	·
SMILES	DT40 TDP1 no CPT	IL-1B inflam inh	DRD3 antagonist	TDP1 cell CPT	D3 ag	ClpP mod
COc1ccc2c(c1)c1ncn(Cc3ccc(F)cc3)c(=O)c1n2C	-29%	22	9	-19%	24	-5%
CC(C)(C)C(=O)NC1CC(=O)N(c2ccc3c(c2)OCCO3)C1 (stereo unspecified)	13%	·	·	-1%	1	-1%
CCc1cnc2c(c1SCC(=O)c1ccc(OC)cc1)c(=O)n(C)c(=O)n2C	12µM*	·	·	12µM*	5	2%
CN(C)C(CNC(=O)CCc1nc2cc(Cl)ccc2n(Cc2ccccc2)c1=O)c1ccccc1 (stereo unspecified)	16µM*	-67*	-25	?	-12	-4%
COc1ccc(CNc2ncc(-c3ccccc3)n2C)c2ccccc12	?	2	-9	?	-8	-17%
Cc1cc(C)cc(OCC(O)CN2CCN(C(=O)c3ccco3)CC2)c1 (stereo unspecified)	2%	-16	-8	-22%	-2	-3%
Cc1nn(CC(=O)NCc2ccc(N(C)C)cc2)c(=O)c2nn(-c3ccccc3)c(C)c12	?	·	·	?	-1	0%
Nn1c(CSc2nc3ccccc3o2)nnc1CSc1nc2ccccc2o1	-9%	0	?	-20%	2	0%
CS(=O)c1nc(-c2ccc(Br)cc2)cc(-c2ccccc2)c1C#N (stereo unspecified)	2.6µM*	-70*	-56*	1.8µM*	-3	-15%
CCNC(=O)C1CCCN(C(=O)c2c(-c3ccccc3)noc2C)CC1 (stereo unspecified)	2%	10	6	-5%	10	-1%
CC(=O)c1c(C)[nH]c(C(=O)COc2cc(C)ccc2C(C)C)c1C	4.6µM*	39	21	8.2µM*	11	1%
O=C(O)c1ccc2c(c1)CC(c1ccccc1)OC2=O (stereo unspecified)	-9%	30	-5	7%	6	-1%
Cc1cc(C)c(O)c(-c2cc(C(=O)Nc3cccnc3)[nH]n2)c1	?	·	-22	?	-11	·
COc1ccccc1C(=O)N1CCN=C1c1ccccc1	-11%	6	-9	-24%	34*	-1%
N/C(=N\OC(=O)CN1C(=O)c2ccccc2C1=O)c1ccc(Br)cc1	-8%	2	18	0%	2	0%
COc1ccc(Nc2cc(C)nc(N)n2)cc1	-27%	2	-8	-10%	-6	1%
O=C(NNS(=O)(=O)c1ccccc1)C1CCCCC1	-6%	12	0	13%	5	·
